Publication PMC11006913
Changes are numbered by the printed parent chain.

Experiments:
Test in all cases: PBM; 200 nM protein, PBS
Details in all cases: dsDNA, one strand shown
PAX4 [1] = biological target: T1, PAX4 (Homo sapiens, UniProt O43316 9-242, R200K)
T1 sequence: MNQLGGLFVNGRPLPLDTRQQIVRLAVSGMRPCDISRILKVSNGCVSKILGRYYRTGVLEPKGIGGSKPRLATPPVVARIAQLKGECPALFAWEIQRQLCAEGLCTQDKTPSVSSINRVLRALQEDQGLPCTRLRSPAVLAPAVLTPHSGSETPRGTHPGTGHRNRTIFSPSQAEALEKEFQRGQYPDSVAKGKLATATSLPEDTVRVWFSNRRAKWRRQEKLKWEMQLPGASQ

PAX4 [2] = biological target: T2, PAX4 (Homo sapiens, UniProt O43316 9-242)
T2 sequence: T1 sequence with K192R

ALX3 [3] = biological target: ALX3 (Homo sapiens, UniProt O95076 139-225, N203Q)
PAX4 [4] = biological target: T3, PAX4 (Homo sapiens, UniProt O43316 9-242, R200Q)
T3 sequence: T1 sequence with K192Q

PAX4 [5] = biological target: T4, PAX4 (Homo sapiens, UniProt O43316 9-242, F177V)
T4 sequence: T1 sequence with F169V, K192R

ALX3 [6] = biological target: ALX3 (Homo sapiens, UniProt O95076 139-225)
PAX4 [7] = biological target: T5, PAX4 (Homo sapiens, UniProt O43316 9-242, F177Y)
T5 sequence: T1 sequence with F169Y, K192R

ALX3 [8] = biological target: ALX3 (Homo sapiens, UniProt O95076 139-225, L168Q)
ALX3 [9] = biological target: ALX3 (Homo sapiens, UniProt O95076 139-225, L168V)
PAX4 [10] = biological target: T6, PAX4 (Homo sapiens, UniProt O43316 9-242, R227W)
T6 sequence: T1 sequence with K192R, R219W

ALX3 [11] = biological target: ALX3 (Homo sapiens, UniProt O95076 139-225, N203S)
HOXD13 [12] = biological target: HOXD13 (Homo sapiens, UniProt P35453 263-343, T313R)
PITX2 = PITX2 (Homo sapiens, UniProt Q99697 72-157)
HOXD13 [13] = biological target: HOXD13 (Homo sapiens, UniProt P35453 263-343)
HOXD13 [14] = biological target: HOXD13 (Homo sapiens, UniProt P35453 263-343, T313A)
HOXA2 [15] = biological target: HOXA2 (Homo sapiens, UniProt O43364 129-215, R185T)
NKX2-6 [16] = biological target: T7, NKX2-6 (Homo sapiens, UniProt A6NCS4 118-204)
T7 sequence: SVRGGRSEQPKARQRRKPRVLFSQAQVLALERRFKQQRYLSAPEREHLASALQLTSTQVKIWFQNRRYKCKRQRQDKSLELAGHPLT

HOXA2 [17] = biological target: HOXA2 (Homo sapiens, UniProt O43364 129-215, R185K)
NKX2-6 [18] = biological target: T8, NKX2-6 (Homo sapiens, UniProt A6NCS4 118-204, F151L)
T8 sequence: T7 sequence with F34L

HOXA2 [19] = biological target: HOXA2 (Homo sapiens, UniProt O43364 129-215, Y150S)
HOXA2 [20] = biological target: HOXA2 (Homo sapiens, UniProt O43364 129-215)
Chain of HOXA2 (Homo sapiens, UniProt O43364 129-215) (O43364 129-215): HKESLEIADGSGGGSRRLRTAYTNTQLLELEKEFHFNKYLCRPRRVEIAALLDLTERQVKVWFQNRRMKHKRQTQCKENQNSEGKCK

Chain of ALX3 (Homo sapiens, UniProt O95076 139-225, N203Q) (O95076 139-225 N203Q): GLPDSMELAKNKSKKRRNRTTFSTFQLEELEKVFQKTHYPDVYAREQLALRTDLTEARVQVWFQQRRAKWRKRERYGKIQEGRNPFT
Chain of ALX3 (Homo sapiens, UniProt O95076 139-225, L168Q) (O95076 139-225 L168Q): as the sequence (O95076 139-225 N203Q) above, with L30Q, Q65N counted along it
Chain of ALX3 (Homo sapiens, UniProt O95076 139-225) (O95076 139-225): as the sequence (O95076 139-225 N203Q) above, with Q65N counted along it
Chain of ALX3 (Homo sapiens, UniProt O95076 139-225, L168V) (O95076 139-225 L168V): as the sequence (O95076 139-225 N203Q) above, with L30V, Q65N counted along it
Chain of ALX3 (Homo sapiens, UniProt O95076 139-225, N203S) (O95076 139-225 N203S): as the sequence (O95076 139-225 N203Q) above, with Q65S counted along it
Chain of HOXA2 (Homo sapiens, UniProt O43364 129-215, R185K) (O43364 129-215 R185K): as the sequence (O43364 129-215) above, with R57K counted along it
Chain of HOXA2 (Homo sapiens, UniProt O43364 129-215, Y150S) (O43364 129-215 Y150S): as the sequence (O43364 129-215) above, with Y22S counted along it
Chain of HOXA2 (Homo sapiens, UniProt O43364 129-215, R185T) (O43364 129-215 R185T): as the sequence (O43364 129-215) above, with R57T counted along it
Chain of HOXD13 (Homo sapiens, UniProt P35453 263-343) (P35453 263-343): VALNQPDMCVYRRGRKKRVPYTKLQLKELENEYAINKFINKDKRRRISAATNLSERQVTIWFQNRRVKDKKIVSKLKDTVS
Chain of HOXD13 (Homo sapiens, UniProt P35453 263-343, T313R) (P35453 263-343 T313R): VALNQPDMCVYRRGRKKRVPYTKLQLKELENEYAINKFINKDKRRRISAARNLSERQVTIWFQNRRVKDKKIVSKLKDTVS
Chain of HOXD13 (Homo sapiens, UniProt P35453 263-343, T313A) (P35453 263-343 T313A): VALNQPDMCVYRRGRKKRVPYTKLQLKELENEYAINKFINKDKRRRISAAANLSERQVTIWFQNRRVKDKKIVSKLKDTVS

## CGGCTGAG
PAX4 [1]
  binding signal: 9.44 upbm affinity estimate (log intensity, higher = more binding, comparable within an allelic series)
PAX4 [2]
  binding signal: 9.36 upbm affinity estimate (log intensity, higher = more binding, comparable within an allelic series)
ALX3 [3]
  binding signal: 7.73 upbm affinity estimate (log intensity, higher = more binding, comparable within an allelic series)
PAX4 [4]
  binding signal: 9.42 upbm affinity estimate (log intensity, higher = more binding, comparable within an allelic series)
PAX4 [5]
  binding signal: 9.34 upbm affinity estimate (log intensity, higher = more binding, comparable within an allelic series)
ALX3 [6]
  binding signal: 7.82 upbm affinity estimate (log intensity, higher = more binding, comparable within an allelic series)
PAX4 [7]
  binding signal: 9.23 upbm affinity estimate (log intensity, higher = more binding, comparable within an allelic series)
ALX3 [8]
  binding signal: 7.79 upbm affinity estimate (log intensity, higher = more binding, comparable within an allelic series)
ALX3 [9]
  binding signal: 7.77 upbm affinity estimate (log intensity, higher = more binding, comparable within an allelic series)
PAX4 [10]
  binding signal: 9.35 upbm affinity estimate (log intensity, higher = more binding, comparable within an allelic series)
ALX3 [11]
  binding signal: 7.7 upbm affinity estimate (log intensity, higher = more binding, comparable within an allelic series)

## AGTGATTA
PAX4 [1]
  binding signal: 11.1 upbm affinity estimate (log intensity, higher = more binding, comparable within an allelic series)
PAX4 [2]
  binding signal: 11.4 upbm affinity estimate (log intensity, higher = more binding, comparable within an allelic series)
PAX4 [4]
  binding signal: 11.1 upbm affinity estimate (log intensity, higher = more binding, comparable within an allelic series)
PAX4 [5]
  binding signal: 10.3 upbm affinity estimate (log intensity, higher = more binding, comparable within an allelic series)

## CGGCGTCA
PAX4 [1]
  binding signal: 9.36 upbm affinity estimate (log intensity, higher = more binding, comparable within an allelic series)
PAX4 [2]
  binding signal: 9.43 upbm affinity estimate (log intensity, higher = more binding, comparable within an allelic series)
HOXD13 [12]
  binding signal: 9.54 upbm affinity estimate (log intensity, higher = more binding, comparable within an allelic series)
PAX4 [4]
  binding signal: 9.37 upbm affinity estimate (log intensity, higher = more binding, comparable within an allelic series)
PITX2
  binding signal: 8.08 upbm affinity estimate (log intensity, higher = more binding, comparable within an allelic series)
HOXD13 [13]
  binding signal: 9.49 upbm affinity estimate (log intensity, higher = more binding, comparable within an allelic series)
PAX4 [5]
  binding signal: 9.21 upbm affinity estimate (log intensity, higher = more binding, comparable within an allelic series)
PAX4 [7]
  binding signal: 9.24 upbm affinity estimate (log intensity, higher = more binding, comparable within an allelic series)
HOXD13 [14]
  binding signal: 9.61 upbm affinity estimate (log intensity, higher = more binding, comparable within an allelic series)
PAX4 [10]
  binding signal: 9.35 upbm affinity estimate (log intensity, higher = more binding, comparable within an allelic series)

## CGGTACCG
PAX4 [1]
  binding signal: 9.38 upbm affinity estimate (log intensity, higher = more binding, comparable within an allelic series)
PAX4 [2]
  binding signal: 9.43 upbm affinity estimate (log intensity, higher = more binding, comparable within an allelic series)
HOXA2 [15]
  binding signal: 7.62 upbm affinity estimate (log intensity, higher = more binding, comparable within an allelic series)
ALX3 [3]
  binding signal: 7.72 upbm affinity estimate (log intensity, higher = more binding, comparable within an allelic series)
NKX2-6 [16]
  binding signal: 9.13 upbm affinity estimate (log intensity, higher = more binding, comparable within an allelic series)
PAX4 [4]
  binding signal: 9.37 upbm affinity estimate (log intensity, higher = more binding, comparable within an allelic series)
HOXA2 [17]
  binding signal: 10.4 upbm affinity estimate (log intensity, higher = more binding, comparable within an allelic series)
PAX4 [5]
  binding signal: 9.37 upbm affinity estimate (log intensity, higher = more binding, comparable within an allelic series)
ALX3 [6]
  binding signal: 7.9 upbm affinity estimate (log intensity, higher = more binding, comparable within an allelic series)
PAX4 [7]
  binding signal: 9.28 upbm affinity estimate (log intensity, higher = more binding, comparable within an allelic series)
ALX3 [8]
  binding signal: 7.73 upbm affinity estimate (log intensity, higher = more binding, comparable within an allelic series)
NKX2-6 [18]
  binding signal: 9.24 upbm affinity estimate (log intensity, higher = more binding, comparable within an allelic series)
ALX3 [9]
  binding signal: 7.69 upbm affinity estimate (log intensity, higher = more binding, comparable within an allelic series)
PAX4 [10]
  binding signal: 9.32 upbm affinity estimate (log intensity, higher = more binding, comparable within an allelic series)
HOXA2 [19]
  binding signal: 10.4 upbm affinity estimate (log intensity, higher = more binding, comparable within an allelic series)
ALX3 [11]
  binding signal: 7.78 upbm affinity estimate (log intensity, higher = more binding, comparable within an allelic series)
HOXA2 [20]
  binding signal: 7.54 upbm affinity estimate (log intensity, higher = more binding, comparable within an allelic series)

## CGTCCCCC
PAX4 [1]
  binding signal: 9.1 upbm affinity estimate (log intensity, higher = more binding, comparable within an allelic series)
PAX4 [2]
  binding signal: 9.14 upbm affinity estimate (log intensity, higher = more binding, comparable within an allelic series)
NKX2-6 [16]
  binding signal: 9.4 upbm affinity estimate (log intensity, higher = more binding, comparable within an allelic series)
PAX4 [4]
  binding signal: 9.11 upbm affinity estimate (log intensity, higher = more binding, comparable within an allelic series)
PAX4 [5]
  binding signal: 9.08 upbm affinity estimate (log intensity, higher = more binding, comparable within an allelic series)
PAX4 [7]
  binding signal: 9.19 upbm affinity estimate (log intensity, higher = more binding, comparable within an allelic series)
NKX2-6 [18]
  binding signal: 9.03 upbm affinity estimate (log intensity, higher = more binding, comparable within an allelic series)
PAX4 [10]
  binding signal: 9.21 upbm affinity estimate (log intensity, higher = more binding, comparable within an allelic series)

## CCAGGAGC
PAX4 [1]
  binding signal: 9.4 upbm affinity estimate (log intensity, higher = more binding, comparable within an allelic series)
PAX4 [2]
  binding signal: 9.35 upbm affinity estimate (log intensity, higher = more binding, comparable within an allelic series)
NKX2-6 [16]
  binding signal: 9.22 upbm affinity estimate (log intensity, higher = more binding, comparable within an allelic series)
PAX4 [4]
  binding signal: 9.51 upbm affinity estimate (log intensity, higher = more binding, comparable within an allelic series)
PAX4 [5]
  binding signal: 9.26 upbm affinity estimate (log intensity, higher = more binding, comparable within an allelic series)
PAX4 [7]
  binding signal: 9.24 upbm affinity estimate (log intensity, higher = more binding, comparable within an allelic series)
NKX2-6 [18]
  binding signal: 9.26 upbm affinity estimate (log intensity, higher = more binding, comparable within an allelic series)
PAX4 [10]
  binding signal: 9.32 upbm affinity estimate (log intensity, higher = more binding, comparable within an allelic series)

## CGACAGCG
PAX4 [1]
  binding signal: 9.45 upbm affinity estimate (log intensity, higher = more binding, comparable within an allelic series)
PAX4 [2]
  binding signal: 9.39 upbm affinity estimate (log intensity, higher = more binding, comparable within an allelic series)
NKX2-6 [16]
  binding signal: 9.49 upbm affinity estimate (log intensity, higher = more binding, comparable within an allelic series)
PAX4 [4]
  binding signal: 9.48 upbm affinity estimate (log intensity, higher = more binding, comparable within an allelic series)
PAX4 [5]
  binding signal: 9.36 upbm affinity estimate (log intensity, higher = more binding, comparable within an allelic series)
PAX4 [7]
  binding signal: 9.33 upbm affinity estimate (log intensity, higher = more binding, comparable within an allelic series)
NKX2-6 [18]
  binding signal: 9.32 upbm affinity estimate (log intensity, higher = more binding, comparable within an allelic series)
PAX4 [10]
  binding signal: 9.44 upbm affinity estimate (log intensity, higher = more binding, comparable within an allelic series)

## GGGGGGGA
PAX4 [1]
  binding signal: 9.06 upbm affinity estimate (log intensity, higher = more binding, comparable within an allelic series)
PAX4 [2]
  binding signal: 9.13 upbm affinity estimate (log intensity, higher = more binding, comparable within an allelic series)
HOXA2 [15]
  binding signal: 6.89 upbm affinity estimate (log intensity, higher = more binding, comparable within an allelic series)
ALX3 [3]
  binding signal: 7.53 upbm affinity estimate (log intensity, higher = more binding, comparable within an allelic series)
PAX4 [4]
  binding signal: 9.12 upbm affinity estimate (log intensity, higher = more binding, comparable within an allelic series)
HOXA2 [17]
  binding signal: 9.81 upbm affinity estimate (log intensity, higher = more binding, comparable within an allelic series)
PAX4 [5]
  binding signal: 9.01 upbm affinity estimate (log intensity, higher = more binding, comparable within an allelic series)
ALX3 [6]
  binding signal: 7.53 upbm affinity estimate (log intensity, higher = more binding, comparable within an allelic series)
PAX4 [7]
  binding signal: 9.15 upbm affinity estimate (log intensity, higher = more binding, comparable within an allelic series)
ALX3 [8]
  binding signal: 7.42 upbm affinity estimate (log intensity, higher = more binding, comparable within an allelic series)
ALX3 [9]
  binding signal: 7.45 upbm affinity estimate (log intensity, higher = more binding, comparable within an allelic series)
PAX4 [10]
  binding signal: 9.15 upbm affinity estimate (log intensity, higher = more binding, comparable within an allelic series)
HOXA2 [19]
  binding signal: 10.2 upbm affinity estimate (log intensity, higher = more binding, comparable within an allelic series)
ALX3 [11]
  binding signal: 7.55 upbm affinity estimate (log intensity, higher = more binding, comparable within an allelic series)
HOXA2 [20]
  binding signal: 7.05 upbm affinity estimate (log intensity, higher = more binding, comparable within an allelic series)
